Values without a mark were called inactive. Results filed as inconclusive are left out. Entries that show only a call come without a potency. Calls of active or inactive are those of the source. Unless noted, calls come from the whole dose curve; as a rule, active = well fitted curve in the direction sought with a large enough effect in the repeat runs; inconclusive = weak or mixed curves; inactive = no such curve, though single readings can be large; an effect the other way counts as inactive or inconclusive.
Key:
[1] = qHTS assay for small molecules that induce genotoxicity in human embryonic kidney cells expressing luciferase-tagged ATAD5 (AID 651632); note: nearly all actives have a fitted effect of over 15% in size
Procedure, shortened: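 Genotoxicity read-out via ATAD5-luciferase: HEK293T cells, 16 hr compound incubation at 37C, Amplite detection.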

[2] = qHTS assay for small molecule agonists of the p53 signaling pathway - cell viability (AID 651633; calls by dose curve;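 note: p53RE-bla HCT reporter cells with a stable beta-lactamase p53 reporter; series mostly up to about 83 µM; nearly all actives have a fitted effect of over 30% in size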)
Procedure, shortened: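 Viability counter-read: CellTiter-Glo luminescence (30 min, room temperature) in the same p53RE-bla plates. These plates had been exposed to compounds for 16 h at 37 C.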

[3] = qHTS assay for small molecules that induce genotoxicity in human embryonic kidney cells expressing luciferase-tagged ATAD5 - cell viability (AID 651634; calls by dose curve; note: nearly all actives have a fitted effect of over 25% in size)
Procedure, shortened: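 Live-cell protease activity (CellTiter-Fluor, fluorescence) indicates viability. HEK293T cells with luciferase-tagged ATAD5; 15.5 hr compound treatment at 37C.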

[4] = qHTS assay for small molecule disruptors of the mitochondrial membrane potential - cell viability (AID 720634; calls by dose curve; note: nearly all actives have a fitted effect of over 20% in size; note: potency is the fitted concentration of half-maximal effect)
Procedure, shortened: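 Human hepatoma HepG2 cells were treated for 1 hr with test chemicals, then given m-MPI dye and CellTiter-Glo. Cell viability reflects luminescence proportional to cellular ATP.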

[5] = qHTS assay for small molecule disruptors of the mitochondrial membrane potential (AID 720635)
Procedure, shortened: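 Mitochondrial membrane potential tracked with Mito-MPS dye, red aggregates (ex 540/em 590 nm) against green monomers (ex 490/em 535 nm). Compound treatment 1 hr at 37C, dye 30 min in HepG2.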

[6] = qHTS assay to test for compound auto fluorescence at 590 nm (red) in HepG2 cells (AID 720674)
Procedure, shortened: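 Red autofluorescence (Ex/Em 540/590 nm, Rose Bengal sodium equivalents) was measured in HepG2 cells, 2,000 per well in MEM plus 10% FBS, plated overnight at 37 C. Readings were taken 1 hr after adding 23 nL compound or DMSO, at 37 C and 5% CO2.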

[7] = qHTS assay to test for compound auto fluorescence at 535 nm (green) in HepG2 cells (AID 720675)
[8] = qHTS assay to test for compound auto fluorescence at 460 nm (blue) in HEK293 cells (AID 720678)
Procedure, shortened: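 Triamterene serves as the blue fluorophore standard. Compound signal at 405/460 nm is read in HEK293 wells (2,000 cells, 10% dialyzed FBS) after overnight treatment at 37C.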

[9] = qHTS assay to test for compound auto fluorescence at 590 nm (red) in HEK293 cells (AID 720679)
Procedure, shortened: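 We plated HEK293 cells in 10% dialyzed FBS medium, let them adhere for 4-5 hr, then added 23 nL compound. Overnight at 37C and 5% CO2 preceded fluorescence measurement at 540/590nm.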

[10] = qHTS assay to test for compound auto fluorescence at 535 nm (green) in HEK293 cells (AID 720680)
[11] = qHTS assay to test for compound auto fluorescence at 460 nm (blue) in HEK293 cell free culture (AID 720681)
Procedure, shortened: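 Blue fluorescence (Ex 405/Em 460 nm, triamterene-equivalent) was read immediately after pin transfer of compound or DMSO into medium (DMEM, 10% FBS) without cells.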

[12] = qHTS assay to test for compound auto fluorescence at 535 nm (green) in HEK293 cell free culture (AID 720682)
Procedure, shortened: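 DMEM + 10% FBS, cell-free; cpd or DMSO pinned in; Ex485/Em535 read; output as fluorescein-equivalent signal.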

[13] = qHTS assay to test for compound auto fluorescence at 460 nm (blue) in HepG2 cell free culture (AID 720685)
Procedure, shortened: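 Compound (23 nL) or DMSO pinned into cell-free MEM with 10% FBS; blue fluorescence read at 405/460 nm excitation/emission, expressed as auto-fluorescence equivalency to triamterene.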

[14] = qHTS assay to test for compound auto fluorescence at 535 nm (green) in HepG2 cell free culture (AID 720686)
[15] = qHTS assay to test for compound auto fluorescence at 460 nm (blue) in HepG2 cells (AID 720687)
Procedure, shortened: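 Blue-channel autofluorescence (Ex/Em 405/460 nm, triamterene-equivalent) was measured after 1 hr compound exposure at 37 C, 5% CO2. Cells were HepG2, plated overnight at 37 C in MEM plus 10% FBS.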

[16] = target: Glucocorticoid receptor (Homo sapiens) (UniProt P04150); experiment: qHTS assay to identify small molecule agonists of the glucocorticoid receptor (GR) signaling pathway (AID 720691; active = well fitted activation curve with a large enough effect in the signal ratio in the repeat runs, not every such curve was filed as active; the % refers to the signal ratio)
Procedure, shortened: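 Beta-lactamase reporter activity, read as fluorescence intensity, was measured in GR-bla HeLa cells exposed to compounds for 18 h at 37 C and then loaded with LiveBLAzer B/G FRET substrate for 2 h at room temperature.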

[17] = target: Glucocorticoid receptor (Homo sapiens) (UniProt P04150); experiment: qHTS assay to identify small molecule antagonists of the glucocorticoid receptor (GR) signaling pathway (AID 720692; active = well fitted inhibition curve with a large enough effect in the signal ratio in the repeat runs, not every such curve was filed as active; the % refers to the signal ratio)
Procedure, shortened: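 Fluorescence from cleaved LiveBLAzer B/G FRET substrate reports GRE-driven beta-lactamase in HeLa cells; compounds are tested against 5 nM dexamethasone (final) over 18 h at 37 C, substrate incubation 2 h at room temperature.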

[18] = qHTS assay to test for compound auto fluorescence at 590 nm (red) in HEK293 cell free culture (AID 720683)
Procedure, shortened: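 Red-channel autofluorescence of compounds in culture medium (DMEM, 10% FBS), no cells, measured at 540/590 nm. Rose Bengal sodium is the reference fluorophore for equivalence.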

[19] = qHTS assay to test for compound auto fluorescence at 590 nm (red) in HepG2 cell free culture (AID 720684)
Procedure, shortened: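 Steps: dispense MEM/10% FBS medium, no cells; pin compound or DMSO vehicle; read red channel, Ex/Em 540/590 nm. Output given as Rose Bengal sodium equivalents.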

Glucocorticoid receptor (Homo sapiens), sequence (P04150 whole entry, looked up): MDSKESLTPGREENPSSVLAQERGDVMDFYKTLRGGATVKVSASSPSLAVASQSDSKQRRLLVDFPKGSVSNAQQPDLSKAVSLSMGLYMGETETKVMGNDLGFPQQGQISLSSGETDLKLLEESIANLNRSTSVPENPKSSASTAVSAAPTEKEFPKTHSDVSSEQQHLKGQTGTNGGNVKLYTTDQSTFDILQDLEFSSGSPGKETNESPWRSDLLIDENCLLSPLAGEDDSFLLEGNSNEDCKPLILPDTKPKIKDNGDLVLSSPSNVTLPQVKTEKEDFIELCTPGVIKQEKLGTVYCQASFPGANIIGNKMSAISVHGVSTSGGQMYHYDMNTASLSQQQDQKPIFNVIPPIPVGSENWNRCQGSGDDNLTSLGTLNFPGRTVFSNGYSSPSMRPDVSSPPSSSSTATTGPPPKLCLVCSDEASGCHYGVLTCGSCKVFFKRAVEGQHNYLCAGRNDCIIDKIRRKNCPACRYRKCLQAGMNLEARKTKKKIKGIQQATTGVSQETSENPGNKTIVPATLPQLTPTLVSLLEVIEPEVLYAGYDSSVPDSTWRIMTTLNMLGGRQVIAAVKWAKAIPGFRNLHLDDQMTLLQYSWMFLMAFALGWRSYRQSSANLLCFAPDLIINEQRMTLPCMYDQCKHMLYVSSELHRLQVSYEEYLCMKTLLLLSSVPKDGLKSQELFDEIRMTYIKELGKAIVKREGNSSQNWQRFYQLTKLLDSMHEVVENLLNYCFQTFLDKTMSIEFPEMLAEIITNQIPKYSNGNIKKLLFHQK

Structure (SMILES)	Potency [1]	Potency [2]	Potency [3]	Potency [4]	Potency [5]	outcome [6]	outcome [7]	Potency [8]	outcome [9]	outcome [10]	Potency [11]	outcome [12]	outcome [13]	outcome [14]	outcome [15]	Potency [16]	Potency [17]	outcome [18]	outcome [19]
C=CC(=O)OCCCCCCCCCC	inactive	inactive	inactive	inactive	inactive	inactive	inactive	inactive	inactive	inactive	inactive	inactive	inactive	inactive	inactive	inactive	inactive		
O=C(N[C@@H](Cc1ccccc1)[C@@H](O)C(=O)N1C[C@@H](O)[C@@H](O)C1)c1cc2cc(Cl)ccc2[nH]1	inactive	inactive	inactive	inactive		inactive	inactive	inactive		inactive	inactive	inactive		inactive	inactive			inactive	inactive
O=C(O)c1ccc(O)c(O)c1	inactive	inactive	inactive	inactive		inactive	inactive	inactive		inactive	inactive	inactive	inactive	inactive	inactive	inactive	inactive	inactive	inactive
O=[N+]([O-])c1ccc(Cl)cc1Cl	inactive	inactive	inactive	inactive	inactive	inactive	inactive	inactive	inactive	inactive	inactive	inactive	inactive	inactive	inactive	inactive	inactive		inactive
C[C@@H](O)[C@H]1C(=O)N2C(C(=O)O)=C(S[C@@H]3CN[C@H](CNS(N)(=O)=O)C3)[C@H](C)[C@H]12	inactive	inactive	inactive	inactive	inactive	inactive	inactive	inactive	inactive	inactive	inactive	inactive	inactive	inactive	inactive	inactive	inactive	inactive	inactive
N#Cc1ccc(CC(=O)c2cccc(C(F)(F)F)c2)cc1	inactive	inactive	inactive	48.6 µM (active)		inactive	inactive	inactive	inactive	inactive	inactive	inactive	inactive	inactive	inactive	inactive	inactive		inactive
Cc1ccc(NC=O)c(C)c1	inactive	inactive	inactive	inactive		inactive	inactive	inactive	inactive	inactive	inactive	inactive	inactive	inactive	inactive	inactive	inactive	inactive	inactive

Reference: PubChem BioAssay (Tox21)
